# Results as given in PubChem BioAssay (NCI).
# About 83,000 compounds went through this panel and 20% of them were active in at least one assay; those are over-represented in the sample as a whole.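 Cells were grown in 96-well plates and exposed to the test compound at a single concentration for 48 hours; results are reported as percent growth, with values below 10 considered active.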 Unmarked numbers belong to inactive results. Activity calls are given as the source filed them.
# What was measured:
# Assay in all cases: NCI-60 one-dose screen, 48 h (100 = growth as untreated, 0 = no growth, -100 = all killed)
# Details in all cases: 10 µM
# [1] = system: T-47D breast
# [2] = system: BT-549 breast
# [3] = system: MDA-MB-435 melanoma
# [4] = system: SW-620 colon
# [5] = system: MCF7 breast
# [6] = system: HCT-116 colon
# [7] = system: HCC-2998 colon
# [8] = system: KM12 colon
SMILES,growth [1],growth [2],growth [3],growth [4],growth [5],growth [6],growth [7],growth [8]
N=C(N)c1ccc(-c2ccc(-c3cccs3)s2)nc1,43%,91%,44.5%,22.4%,17.8%,18.5%,-52.7% (active),
N/C(=N\O)c1cn(C2OC(CO)C(O)C2O)c2ncnc(N)c12 (centres undefined),-7.04% (active),14%,-73.1% (active),-12.1% (active),-29.9% (active),9.85% (active),-23.1% (active),-24.2% (active)
CC(C)C(C)C(N)C(=O)O (centres undefined),102%,90.7%,105%,110%,92.9%,94.5%,101%,103%
CCOC(=O)c1c(C)n(-c2ccc(Cl)cc2)c2ccc(OC(=O)/C=C/c3ccccc3)cc12,82.7%,82.2%,9.43% (active),67%,59.6%,90.6%,102%,
CCCOCC(O)CNCCN (centres undefined),103%,110%,98.5%,98.9%,97.4%,104%,131%,122%
Fc1ccc2[nH]c3c(NCCCN4CCOCC4)ncnc3c2c1,54.6%,96.4%,88.3%,69.6%,84.7%,47.4%,75.4%,
Cc1ccc(C)c(S(=O)(=O)NC2c3ccccc3Oc3ccccc32)c1,72.1%,102%,107%,88.8%,90.8%,91.8%,104%,102%
OC(CNC1CCCC1)Cn1c2ccccc2c2ccccc21 (centres undefined),-1.44% (active),53.8%,-2.91% (active),-25.5% (active),-66.2% (active),-37.3% (active),1.39% (active),21.6%
Cc1ccc(S(=O)(=O)Oc2ccccc2-c2ccccc2)cc1,37.1%,44.3%,-41.5% (active),20.8%,15.9%,14.6%,46.3%,15.6%
COc1ccc(-c2nc(-c3nc4ccc(OC)cc4[nH]3)c3ccccn23)cc1,36.7%,77.6%,81.5%,93.3%,69.4%,66.4%,86.4%,
COc1ccc2c(=O)cc(C(Cl)(Cl)Cl)oc2c1,4.96% (active),-11.9% (active),-81% (active),-2.53% (active),-9.4% (active),4.23% (active),-30% (active),
COc1ccccc1NC1=C(N2CCCCC2)C(=O)c2ccccc2C1=O,77.4%,94.2%,93.2%,93.4%,74.8%,78.1%,91.7%,
COc1ccc(/C=C(\c2cc(OC)c(OC)c(OC)c2)c2nnc(-c3cccs3)o2)cc1,78.7%,84.4%,65.9%,89.1%,72.4%,66.4%,89.2%,90%
N=C(N)c1ccc(-c2ccc(-c3ccccc3)s2)s1,-66.9% (active),88.9%,-83.3% (active),-71.1% (active),-71.5% (active),-62% (active),-80.8% (active),
COc1ccc(-c2nc(NC(=O)CS(=O)(=O)c3ccc(F)cc3)sc2C)cc1,33.2%,66.3%,75%,50.9%,57.9%,44.7%,47.4%,
O=C(c1ccccc1)C(Nc1ccccc1)c1ccccc1 (centres undefined),76.5%,94.4%,102%,97.6%,101%,87.1%,101%,93.4%
CCCC(C)c1ccc(OCCCCCCN2CCNCC2)cc1 (centres undefined),-12.7% (active),76.5%,28.9%,-16.6% (active),-23.2% (active),-6% (active),-71.4% (active),15.1%

SMILES,growth [1],growth [2],growth [3],growth [4],growth [5],growth [6],growth [7],growth [8]
O=c1c2cccc3c(Nc4ccc(Br)cn4)ccc(c32)c2nc3ccccc3n12,18.9%,84.4%,97%,94.8%,4.15% (active),88.2%,74.8%,77.2%
CCCCCC(=O)N1c2ccccc2NC2=C(C(=O)CC(c3ccc(OC)c(OC)c3)C2)C1c1ccc(C(F)(F)F)cc1 (centres undefined),36.9%,75.9%,62.4%,68.8%,50.2%,39.3%,81.2%,
Cc1ccc(NS(=O)(=O)c2ccccc2)c(NS(=O)(=O)c2ccccc2)c1,101%,104%,106%,95.1%,104%,93.7%,106%,103%
CCCn1c(=O)c2c(nc(-c3cccc(OCCCCl)c3)n2C)n(CCC)c1=O,15.8%,67.9%,82.5%,76.6%,84.6%,36.4%,69.7%,76.2%
COc1ccc(-c2nc(-c3nc4ccc(C)cc4[nH]3)c3ccccn23)cc1,19.3%,68.1%,62.9%,61.2%,35%,41.1%,36.4%,
Cn1cnc([N+](=O)[O-])c1/C=C1\Oc2ccc(Cl)cc2C1=O,85.1%,109%,86.2%,72%,40.2%,22.4%,97.4%,82.9%
COC(=O)[C@]12CC[C@@H](C)[C@H](C)[C@@H]1C1=CC[C@@H]3[C@@]4(C)C/C(=N\O)[C@H](O)[C@@]5(C)COC(=C45)C[C@@]3(C)[C@]1(C)CC2,-84.6% (active),-79.8% (active),-84% (active),-64.5% (active),-71.1% (active),-84.8% (active),-89.4% (active),-80.9% (active)
CCCc1c(CC)c(=N)c2ccccc2n1C,73%,81.8%,7.61% (active),57.8%,32%,27.7%,15.5%,
N#Cc1c2c([nH]c(=O)c1C(N)=O)CCCCC2,79.2%,100%,108%,101%,103%,91.8%,111%,106%
Cc1cc(/C=C2\SC(=Nc3ccccc3)N(C3CCCC3)C2=O)c(C)n1-c1ccc(Cl)cc1,-49.3% (active),-57.6% (active),-82.4% (active),-61.6% (active),-56.5% (active),-50.5% (active),-83.8% (active),
O=C(OCc1ncc(-c2ccc(C(F)(F)F)cc2)c(NC2CCCCCC2)n1)c1c(F)c(F)c(F)c(F)c1F,28.3%,67.8%,57.3%,64.5%,51%,52.6%,84.2%,45.6%
COc1cccc2c1C(=O)c1c(O)c3c(c(O)c1C2=O)C[C@@](O)(C(=O)COC(=O)c1cccnc1)C[C@@H]3OC1CC(N)C(O)C(C)O1 (some centres undefined),-2.37% (active),5.42% (active),-87.5% (active),3.34% (active),4.11% (active),6.26% (active),-50.3% (active),-0.352% (active)
COc1cc(Nc2ccnc(N3CCN(c4ccnc5cc(Cl)ccc45)CC3)n2)cc(OC)c1,-16.6% (active),-4.01% (active),1.35% (active),11%,0.585% (active),5.15% (active),9.25% (active),8.26% (active)
Nc1ccc(Sc2ccc3c4c2cccc4c(=O)n2c4ccccc4nc32)cc1,39.6%,59.1%,80.2%,46.3%,23.6%,46.8%,80.7%,73.6%
COc1ccc(-c2nc3sc(-c4ccccc4)c(-c4ccccc4)n3c2/C=C/c2ccc(F)cc2)cc1,77.6%,112%,97.1%,95.5%,73.8%,77.3%,92.8%,90.7%
COc1ccc(C(C)=O)cc1N1C(=O)C2C(C1=O)C1(c3ccccc3)C(=O)C2(c2ccccc2)C(c2ccc(C)cc2)=C1c1ccc(C)cc1 (centres undefined),32.3%,38.4%,35.6%,27.1%,15.6%,24.3%,46.6%,
CCc1ccc(-c2nnc(COc3ccc(-c4nc5ccc(C)cc5[nH]4)cc3OC)o2)cc1,15%,38.8%,36.8%,86.7%,30.6%,37.1%,97.9%,50.9%
